# This is a sample that favours compounds with a hit; in the whole collection about 3.4% have one here.
# pPAFAH FP inh: pPAFAH enzyme inhibitors, primary screen, biochemical, fluorescence polarization, human; recombinant pPAFAH, FP-rhodamine probe fluorescence polarization; inhibition, % at 3.39 µM; 1.5% of 330,000 active; AID 463082, 2010;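 active = inhibition above the mean inhibition across the screen plus 3 SD, cut at about 25% in these data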;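 also: inhibitors block binding of the rhodamine activity-based probe so polarization drops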
# PAFAH1B3 FP inh: PAFAH1B3 enzyme inhibitors, primary screen, biochemical, fluorescence polarization, human; Platelet-activating factor acetylhydrolase IB subunit alpha1 (Homo sapiens), Q15102; recombinant PAFAH1B3, FP-rhodamine probe; inhibition, % at 3.39 µM; 0.28% of 340,000 active; AID 492972, 2010;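 active = inhibition above the screen-wide average of all tested compounds plus 3 SD, cut at about 25% in these data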
# Target sequence (Q15102 whole entry, looked up): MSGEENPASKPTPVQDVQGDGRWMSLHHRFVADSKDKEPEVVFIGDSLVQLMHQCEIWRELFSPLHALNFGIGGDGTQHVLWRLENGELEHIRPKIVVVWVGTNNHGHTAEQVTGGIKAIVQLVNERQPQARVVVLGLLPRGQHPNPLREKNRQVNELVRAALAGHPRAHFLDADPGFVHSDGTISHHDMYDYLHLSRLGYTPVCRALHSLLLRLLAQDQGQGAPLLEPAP
# PP5 inh: PP5 phosphatase inhibitors, primary screen, biochemical, fluorescence; Serine/threonine-protein phosphatase 5 (Homo sapiens), P53041; purified PP5c, OMFP substrate fluorescence; inhibition, % at 6.7 µM; 0.18% of 320,000 active;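 active = inhibition above the campaign's mean inhibition across all tested compounds plus 3 SD, cut at about 9.5% in these data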
# PAFAH1B2 FP inh: PAFAH1B2 enzyme inhibitors, primary screen, biochemical, fluorescence polarization, human. inhibition, % at 3.39 µM. recombinant PAFAH1B2, FP-rhodamine activity probe. Platelet-activating factor acetylhydrolase IB subunit alpha2 (Homo sapiens), P68402. 1.2% of 340,000 active. AID 492953, 2010;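 active = inhibition above the mean of all tested compounds plus 3 SD, cut at about 24% in these data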
# Target sequence (P68402 whole entry, looked up): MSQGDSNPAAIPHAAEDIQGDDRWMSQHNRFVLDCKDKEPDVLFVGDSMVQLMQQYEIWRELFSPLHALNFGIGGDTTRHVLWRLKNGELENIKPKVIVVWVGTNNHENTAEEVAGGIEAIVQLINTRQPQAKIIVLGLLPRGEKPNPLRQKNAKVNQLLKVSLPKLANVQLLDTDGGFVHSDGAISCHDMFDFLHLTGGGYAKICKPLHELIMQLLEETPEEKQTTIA
# PP1 inh: PP1-alpha phosphatase inhibitors, primary screen, counter-screen for PP5 inhibitor project, biochemical, fluorescence, OMFP substrate, single point; 0.9% of 320,000 active; purified PP1alpha; inhibition, % at 6.7 µM; AID 2235, 2010; Serine/threonine-protein phosphatase PP1-alpha catalytic subunit (Homo sapiens), P62136;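 active = inhibition above the mean inhibition of all tested compounds plus 3 SD, computed separately for each screening campaign, cut at about 15% in these data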
# PAFAH2 inh: PAFAH2 enzyme inhibitors, primary screen, biochemical, fluorescence polarization, human. Platelet-activating factor acetylhydrolase 2, cytoplasmic (Homo sapiens), Q99487. recombinant PAFAH2, FP-rhodamine activity probe. inhibition, % at 3.39 µM. 0.99% of 340,000 active. AID 492956, 2010;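 active = inhibition above the mean over all tested compounds plus 3 SD, cut at about 30% in these data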;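 also: inhibitors block probe labeling of enzyme so polarization drops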
# Numbers stand for hits; i = inactive; nt = no result given.
SMILES,pPAFAH FP inh,PAFAH1B3 FP inh,PP5 inh,PAFAH1B2 FP inh,PP1 inh,PAFAH2 inh
O=C(COC(=O)C12CC3CC(CC(Br)(C3)C1)C2)Nc1ccc2[nH]c(=O)[nH]c2c1,i,i,i,37,i,i
NC(=S)N=Nc1c(O)n(CCCl)c2ccc(Br)cc12,i,i,i,32,i,i
CCCc1cc(=O)[nH]c(SCc2ccc(F)cc2)n1,30.6,i,i,i,i,i
NCCCC[C@H]1NC(=O)[C@H](CCC(=O)O)NC(=O)c2cc([N+](=O)[O-])cc(I)c2OCC[C@@H](C(N)=O)NC1=O,32.8,nt,i,nt,i,nt
O=C1C=C(NCc2ccccc2)c2ccccc2C1=O,nt,60.2,nt,26.8,nt,53.2
Cc1ccc(C2=C(O)C(=O)C(c3ccc(C)cc3)=C(O)C2=O)cc1,nt,65,nt,41,nt,63
CC(C)(C)NC(=O)c1ccc(NC(=O)CSc2ccccc2)cc1,i,i,i,i,i,i
COc1ccccc1NC(=O)COC(=O)C12CC3CC(CC(Br)(C3)C1)C2,i,i,nt,30,nt,i
CCOC(=O)c1c2c3c(cccc3[nH]c1=O)C(=O)c1ccccc1-2,i,i,i,i,i,i
Cn1c(=O)c2c(nc(NC3CCCCC3)n2CC(=O)C23CC4CC(CC(C4)C2)C3)n(C)c1=O,i,i,i,25,i,i
Cc1ccc(NC(=O)Cn2nc(-c3ccccc3)nc2-c2ccccc2)c(C)c1,i,i,i,i,i,i
Cc1cc(NC(=O)COC(=O)c2ccc(NS(=O)(=O)c3ccc(C)c(C)c3)cc2)no1,i,i,i,i,i,i
Cc1ccc(S(=O)(=O)N(CC(=O)NCC2CCCO2)C2CCCCC2)cc1 (configuration not stated),i,i,i,i,i,i
O=C(N/N=C/c1c[nH]c2ccccc12)c1cccc(Cl)c1,i,i,i,i,i,i
CC1(OC(=O)c2cccs2)C(=O)C=C2C=C3CCCN3C=C2C1=O (configuration not stated),28,i,i,i,i,i
COc1ccc(Nc2nc3ccccc3nc2NS(=O)(=O)c2cccs2)cc1,27,i,i,i,i,i
Cc1ccc2oc(C(=O)NCCCN3CCOCC3)c(C)c2c1,i,i,i,i,i,i
CCOC(=O)/C=C(\C)Sc1cc(O)c2ccccc2c1O,nt,36,nt,i,nt,31
COc1ccc(C2C(C#N)=C(N)Oc3cc(N)ccc32)cc1 (configuration not stated),nt,i,nt,i,nt,i
O=C(CCN1C(=O)/C(=C/c2ccccc2Cl)SC1=S)Nc1ccccn1,i,i,i,i,i,i
O=C(NCc1ccc2c(c1)OCO2)c1ccc(CSCc2ccc(Cl)cc2)o1,i,i,i,25.7,i,i
Cc1ccc(CNC(=O)c2ccc(N3CCC4(CC3)CC(c3ccccc3)=NO4)c(NC(=O)c3ccc(Cl)c([N+](=O)[O-])c3)c2)cc1,i,i,i,i,15.4,i
OCC[C@@H]1C[C@H](O)[C@@H](O)[C@]2(CCc3ccccc3CO2)O1,i,i,i,i,i,i
O=S1(=O)[C@H]2C[C@@H]3C=C[C@]2(CN1Cc1ccc(C(F)(F)F)cc1)O3,i,i,i,i,i,i
COc1ccccc1N=c1oc2cc(O)ccc2cc1C(=O)NCC1CCCO1 (configuration not stated),26,i,i,i,i,i
SMILES,pPAFAH FP inh,PAFAH1B3 FP inh,PP5 inh,PAFAH1B2 FP inh,PP1 inh,PAFAH2 inh
O=C(/C=C/NCc1cccnc1)c1ccc(-c2ccccc2)cc1,i,i,i,i,i,i
CCCN(CC(=O)Nc1ccc(F)c(F)c1F)C(=O)CN1C(=O)NC2(CCCCC2)C1=O,nt,i,nt,i,nt,i
CCCCN(CCCNC(=O)CN1C(=O)COc2ccc(S(=O)(=O)N3CCC(C)CC3)cc21)Cc1ccccc1,i,i,i,i,i,i
CCCCn1c(N)c(N(CCOC)C(=O)c2cccc(-n3cnnn3)c2)c(=O)[nH]c1=O,i,i,i,i,i,i
CC1(OC(=O)C2CCCC2)C(=O)C=C2C=C3CCCN3C=C2C1=O (configuration not stated),i,nt,i,nt,i,nt
O=C(O)c1cccc(-n2c(O)c(C=C3N=c4ccccc4=N3)sc2=S)c1,29,i,i,i,i,i
C=C(C)CN(CC)C(=O)CSc1ccc(S(=O)(=O)N2CCN(C)CC2)cn1,nt,i,nt,i,nt,i
CCOCCSc1n[nH]c(=O)n1CCc1ccccc1,i,i,i,i,i,i
CC(C)c1ccc(NC(=O)CCN2C(=O)[C@@H]3Cc4ccccc4CN3C2=O)cc1,i,i,i,i,i,i
O=S(=O)(Nc1cc(Cl)cc(Cl)c1)N1CCOCC1,i,i,i,i,i,i
CCC1CCc2c(sc(NC(=O)c3ccoc3C)c2C(N)=O)C1 (configuration not stated),25,i,i,i,i,i
Cc1ccc(C(=O)NCCN2C3=NC[C@@H](Cc4ccccc4)N3C[C@H]2Cc2ccc(O)cc2)cc1Br,i,i,i,i,i,i
Cc1cc(O)c(C(=O)/C=C/c2ccc(Cl)cc2)c(=O)o1,27,i,i,i,17,i
CC(C)(C)[C@H]1COC(=O)[C@@H](Cc2ccc(F)cc2)CC/C=C/C[C@@H](CC(=O)N[C@@H](CO)Cc2ccccc2)C(=O)N1,i,i,nt,27,nt,i
O=C1CN(C(=O)COC(=O)CCC(=O)c2ccc(F)cc2)c2ccccc2N1,i,i,nt,i,nt,i
Cc1cc(Nc2ccccc2)nc(N2CCN(C(=O)c3ccc4c(c3)OCO4)CC2)n1,i,i,i,i,i,i
O=C(OCC(=O)C12CC3CC(CC(C3)C1)C2)c1ccc(O)cc1,i,i,nt,26,nt,84
O=C(C[C@H]1C/C=C\C[C@@H](Cc2ccc(F)cc2)C(=O)OC[C@H]2CCCN2C1=O)N[C@H](CO)Cc1ccccc1,i,i,nt,28,nt,i
COc1cc(Cl)c(C)cc1NC(=O)CN1CCN(C(=O)C2CC2)CC1,i,i,i,i,i,i
Cc1cc(=O)oc2c3c(cc(OCC(=O)NCc4cccnc4)c12)OC(C)(C)CC3,i,i,i,i,i,i
O=c1cc2c(=O)oc3cc(O)c(O)oc3c2c(O)c1O,nt,79,nt,30,nt,62
O=C(COC(=O)Cc1ccc(Br)cc1)NC12CC3CC(CC(C3)C1)C2,26,i,i,38,i,i
Cc1csc(NC(=O)c2cccn2C)n1,i,i,i,i,i,i

# Source: PubChem
